Among the test systems are T-47D breast; BT-549 breast; MDA-MB-435 melanoma; SW-620 colon; MCF7 breast; HCT-116 colon; HCC-2998 colon; KM12 colon.
Holding throughout (experiment): NCI-60 one-dose screen, 48 h (100 = growth as untreated, 0 = no growth, -100 = all killed)
What all share (details): 10 µM unless noted

Our source for the growth values is PubChem BioAssay (NCI).

Compounds without any hit were thinned out: in the full panel of roughly 83,000, 20% have a hit.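 Note: values are percent growth. 100 is the growth of untreated cells, values between 100 and 0 indicate rising inhibition; between -100 and 0 indicates cell death.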 Unmarked numbers belong to inactive results. The source made the active and inactive calls. How the source made its calls: active means growth percent below 10; inactive means the rest.

For the molecule `O=C(/C=C/c1ccc(Cl)c(Cl)c1)Nc1ncc(Cc2ccc(Cl)c(Cl)c2)s1`, the growth in the test on T-47D breast was 24.6%; with BT-549 breast, 47.4%; with MDA-MB-435 melanoma, 26.9%; with SW-620 colon, 33.3%; with MCF7 breast, 28.7%; with HCT-116 colon it was 26.6%. Further, the growth with HCC-2998 colon is 41.2%; in the test with KM12 colon, 13.3%.
Regarding `Nc1ccc(Nc2ncnc3sc4c(c23)CCN(Cc2ccccc2)C4)cc1`, the growth in the test on T-47D breast is 102%; in the test with BT-549 breast it was 101%; with MDA-MB-435 melanoma it was 102%; in the test with SW-620 colon, 99.7%; with MCF7 breast, 84.5%; with HCT-116 colon, 96.9%. The growth in the test on HCC-2998 colon was 105%; with KM12 colon, 104%.
Turning to `O=C(CCCCCCN1CC(=O)N2[C@@H](c3ccccc3Br)c3[nH]c4ccccc4c3C[C@H]2C1=O)NO`, the growth in the test on T-47D breast was 19.2%; with BT-549 breast, 87.1%; with MDA-MB-435 melanoma, 27.8%; in the test on SW-620 colon it was 24.7%; in the test on MCF7 breast, 21.4%; in the test with HCT-116 colon it was 12.7%. In addition, the growth in the test with HCC-2998 colon is 56.9%; in the test with KM12 colon, 73%.
In the case of `CC(=O)c1cc(C(=O)N2c3ccccc3Sc3ccccc32)n2c1ccc1ccccc12`, the growth in the test with T-47D breast was 75.5%; in the test on BT-549 breast, 52.6%; in the test on MDA-MB-435 melanoma, 3.08% (active); with SW-620 colon, 41.6%; in the test on MCF7 breast, 30.5%; in the test with HCT-116 colon, 25.6%. For the same molecule, the growth is 87.8% in the test with HCC-2998 colon and 44.6% in the test with KM12 colon.
